PGC1a acetyl inh: lowers PGC1a acetylation signal in U2OS cells; AlphaScreen anti-acetyl-lysine; with virally co-expressed GCN5 acetyltransferase; inhibition, % at 15.6 µM; actives 0.17% (n = 350,000);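 active = every replicate shows inhibition of at least 40%; inconclusive = mean inhibition at least 40% but some replicate below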
LGR2 antag: Drosophila LGR2 receptor signaling inhibition | HEK293 LGR2, CRE-luciferase, bursicon-stimulated, 4 h | inhibition, % at 9.99 µM | actives 0.35% (n = 380,000) | AID 720647;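 active = drop in luminescence signal, shown as inhibition above about 50% in the replicate tests, limit read from the data, passing the limit was not always enough; inconclusive = probably only some replicates passing the limit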;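 note: agonist challenge used bursicon conditioned medium at about half maximal strength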
EWS-Fli inh: EWS/Fli transcriptional activity inhibition. AID 651661. inhibition, % at 12.6 µM. A673 NR0B1-luciferase reporter, viability-normalised. actives 0.67% (n = 350,000);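 active = mean inhibition of at least 50% after viability correction, with every replicate also passing that limit; inconclusive = mean reaches 50% but only one of two replicates passes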;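 note: firefly luciferase signal divided by Alamar Blue viability fluorescence both relative to DMSO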
PAX8 inh HTS: inhibitors of PAX8 transcriptional activity in RMG-I cells; inhibition, % at 12.6 µM; RMG-I TPO-luciferase reporter, SteadyGlo, 24 h; actives 1.2% (n = 360,000);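 active = mean replicate inhibition at least 60% with every replicate also reaching 60%; inconclusive = only one of the two criteria is met; inactive = mean below 60% and not all replicates reaching 60%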;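 note: luciferase light reporting Pax8 driven TPO promoter activity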
SIRT5 block: blocks human SIRT5 desuccinylation of peptide; Purified SirT5, succinyl-peptide AMC, trypsin-coupled fluorescence; Q9NXA8; actives 1.1% (n = 330,000); inhibition, % at 15 µM; in the data active = inhibition above about 15%; inconclusive = no clear call, values can overlap the other calls
Target sequence (Q9NXA8 whole entry, looked up): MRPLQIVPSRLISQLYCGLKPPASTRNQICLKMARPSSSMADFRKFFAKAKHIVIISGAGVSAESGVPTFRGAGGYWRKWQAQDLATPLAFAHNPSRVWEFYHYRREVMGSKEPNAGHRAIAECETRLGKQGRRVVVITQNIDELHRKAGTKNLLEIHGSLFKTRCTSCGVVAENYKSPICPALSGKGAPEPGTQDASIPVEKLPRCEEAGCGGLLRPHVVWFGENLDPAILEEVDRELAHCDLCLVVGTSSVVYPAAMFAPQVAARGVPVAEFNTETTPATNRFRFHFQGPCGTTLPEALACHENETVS
Ecoli rRNA inh: inhibits bacterial ribosomal RNA function over humanized ribosomes; E. coli WT GFP vs humanized-ribosome RFP mutants, fluorescence, 24 h; hits give low values; DMSO median 0, no signal -100; GFP signal change (wild-type ribosome), % (concentration not given with the values); actives 1.6% (n = 350,000); AID 720706;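 active = significant combined selectivity score with lowered wild-type GFP, culture density cut under 30%, mutant RFP and density less affected; inactive = any of these conditions unmet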
Of the large screens only hits and unclear results are named; the others gave an inactive call; ! = not active in a repeat. This is a sample that favours compounds with a hit; in the whole collection about 3.4% have one here.

O=C(NC1CCCCC1)C(c1ccc(F)cc1)N(Cc1ccco1)C(=O)CN1C(=O)c2ccccc2S1(=O)=O (stereo not drawn)	PAX8 inh HTS 102.3 (no result: PGC1a acetyl inh)
CC[n+]1ccccc1/C=C/c1ccc(N(C)C)cc1	none (no result: SIRT5 block)
C#CCN(C[C@@H]1[C@@H](OC(=O)NCc2ccc(OC)c(OC)c2)[C@@H](OC(=O)NCc2ccc(OC)c(OC)c2)Cn2c(=O)n(CCCCCC)c(=O)n21)S(=O)(=O)c1ccc(C)cc1	none (no result: SIRT5 block)
C[C@H](CO)N1C[C@H](C)[C@H](CN(C)C(=O)Cc2ccccc2)Oc2ncc(C3=CCCCC3)cc2C1=O	SIRT5 block 21
O=[N+]([O-])c1cccc(-c2nc3ccc([N+](=O)[O-])cc3[nH]2)c1	none
O=C(O)c1ccc(COc2ccc3ccccc3c2)o1	Ecoli rRNA inh -17
COc1cc(C2(c3ccc(O)c(OC)c3)C(=O)Nc3c(Br)cc(Br)cc32)ccc1O	Ecoli rRNA inh -48 (no result: PGC1a acetyl inh)
COc1ccc(OC)c(Nc2c3ccccc3nc3ccccc23)c1	none
CCCCCCN(C(=O)CCCCCN1C(=O)NC(c2ccc([N+](=O)[O-])cc2)C(C(=O)OCc2ccccc2)=C1C)C(C(=O)NCCCC)c1ccc(OCC(=O)OC)c(C(=O)OC)c1 (stereo not drawn)	EWS-Fli inh inconclusive (no result: PGC1a acetyl inh, SIRT5 block)
Cn1c(SCc2ccccc2)nccc1=O	none
COc1ccc(CC(=O)Nc2cccc(-c3nnc(-c4cccc(C)c4)o3)c2)cc1OC	LGR2 antag inconclusive (no result: PGC1a acetyl inh, EWS-Fli inh, PAX8 inh HTS)
CCOC(=O)C1CCN(C2=NC(=O)/C(=C/c3ccccc3OC)S2)CC1	Ecoli rRNA inh -24
COc1ccccc1S(=O)(=O)N1CC[C@@H]2[C@@H](CO)Nc3ccc(-c4cccc(C#N)c4)cc3[C@@H]21	none (no result: SIRT5 block)
CCCC(=O)N(C1CC(C)C(C#N)(C#N)C1(C#N)C#N)N(C)C (stereo not drawn)	PAX8 inh HTS 68
CC[C@H]1c2[nH]c3ccc(C(C)C)cc3c2[C@@H]2CCN3C(=O)CCC[C@H]1[C@H]23	none
C[C@H](CO)N1C[C@H](C)[C@@H](CN(C)Cc2ccc(-c3ccccc3)cc2)Oc2ccc(NS(=O)(=O)c3cn(C)cn3)cc2CC1=O	none (no result: PGC1a acetyl inh, LGR2 antag, EWS-Fli inh, PAX8 inh HTS, SIRT5 block)
CCCC#Cc1cnc2c(c1)C(=O)N([C@H](C)CO)C[C@H](C)[C@H](CN(C)C(=O)c1cccc(F)c1)O2	none
Cc1noc(C)c1NC(=O)Nc1ccc2c(c1)C(=O)N([C@@H](C)CO)C[C@H](C)[C@H](CN(C)Cc1ccc3c(c1)OCO3)O2	none
O=C(C[C@H]1C[C@H]2c3cc(NC(=O)Nc4ccccc4F)ccc3O[C@H]2[C@@H](CO)O1)NCc1ccncc1	SIRT5 block 16
COc1ccccc1-c1ccc2c(c1)[C@H]1[C@H](CCN1S(=O)(=O)c1ccccc1F)[C@@H](CO)N2	none
COc1ccc2c3c(n(C)c2c1)[C@@H](CO)N(C(=O)CC1CC1)CC31CCN(C(=O)CC2CC2)CC1	none (no result: PGC1a acetyl inh, PAX8 inh HTS)
COc1ccc(S(=O)(=O)N(C)C[C@@H]2OCCCC[C@H](C)Oc3ccc(NS(=O)(=O)c4ccc(C)cc4)cc3C(=O)N([C@H](C)CO)C[C@H]2C)cc1	SIRT5 block 22
CNC[C@@H]1Oc2ccc(NC(C)=O)cc2C(=O)N(C)C[C@@H]1C	none (no result: PGC1a acetyl inh, LGR2 antag, EWS-Fli inh, PAX8 inh HTS, SIRT5 block)
C[C@H]1CCCCO[C@H](CN(C)C(=O)C2CCCCC2)[C@@H](C)CN([C@@H](C)CO)C(=O)c2cc(NC(=O)Nc3ccc(F)cc3)ccc2O1	PAX8 inh HTS 85
C[C@@H]1CCCCO[C@@H](CN(C)C(=O)c2ccccc2)[C@H](C)CN([C@H](C)CO)C(=O)c2cc(NC(=O)CCCN(C)C)ccc2O1	none (no result: SIRT5 block)
CCOc1ccc(N(CC(=O)Nc2ccccc2OC)S(=O)(=O)c2ccccc2)cc1	PGC1a acetyl inh 88
O=C(Nc1ccccc1Cl)C1CCCN(c2ncnc3c2nc2n3CCCCC2)C1 (stereo not drawn)	Ecoli rRNA inh -30 (no result: EWS-Fli inh)
CCNC(=S)N/N=C/c1cccc(C)c1	Ecoli rRNA inh -14 (no result: PGC1a acetyl inh)
CC(C)C[C@@H](CN1CCC[C@H]1CN1C(=O)C(=O)NC[C@@H]1Cc1ccccc1)N1C[C@H](Cc2ccccc2)N(CC2CCCCCC2)C(=O)C1=O	LGR2 antag inconclusive, PAX8 inh HTS 65 (no result: PGC1a acetyl inh)
COc1ccc(C2c3ccc4ccccc4c3Oc3ncn(CCCO)c(=N)c32)cc1OC (stereo not drawn)	Ecoli rRNA inh -19.5 (no result: PGC1a acetyl inh)
C[C@@H]1CCCCO[C@@H](CN(C)S(=O)(=O)c2ccc(Cl)cc2)[C@H](C)CN([C@H](C)CO)C(=O)c2cc(NS(=O)(=O)c3cccs3)ccc2O1	PAX8 inh HTS 70
COc1ccc(NC(=O)c2ccc3nc(C)sc3c2)cc1	none
O=C(O)c1cccc(N/N=C/c2cc(Br)cc(Br)c2O)c1	none (no result: EWS-Fli inh, SIRT5 block, Ecoli rRNA inh)
C[C@@H]1CN([C@@H](C)CO)C(=O)c2cccc(NC(=O)Nc3ccccc3)c2O[C@@H]1CN(C)Cc1ccc(C(F)(F)F)cc1	SIRT5 block 103 (no result: PGC1a acetyl inh, LGR2 antag)
Cc1cccc2sc(NNC(=O)c3ccc(S(=O)(=O)N4CCc5ccccc5C4)cc3)nc12	PAX8 inh HTS 77
O=C(O)CCCN1C(=O)/C(=C\c2ccco2)SC1=S	none
Oc1ccccc1/C=N/NC(=S)NC1CC2C=CC1C2 (stereo not drawn)	Ecoli rRNA inh -39
COc1cccc(CN2CCN(C(c3ccccc3)c3ccccc3)CC2)c1O	SIRT5 block 16
CC(=O)Nc1ccc(NC2=C(Cl)C(=O)c3ccccc3C2=O)cc1	LGR2 antag 56 (no result: PGC1a acetyl inh)
N#Cc1c(NC(=O)c2ccccc2Cl)n(Cc2ccccc2)c2nc3ccccc3nc12	Ecoli rRNA inh -17 (no result: PGC1a acetyl inh)
O=C(O)CSc1nc2sc3c(c2c(=O)n1Cc1ccccc1)CCCCC3	none
C[C@H](CO)N1C[C@H](C)[C@@H](CN(C)Cc2ccccc2)Oc2ccc(NC(=O)C3CCCCC3)cc2C1=O	none (no result: PGC1a acetyl inh, LGR2 antag)
O=C(Cc1ccccn1)NCC[C@@H]1CC[C@H](NC(=O)Nc2ccc(C(F)(F)F)cc2)[C@H](CO)O1	PGC1a acetyl inh 78
O=C1CN(S(=O)(=O)c2cccc(F)c2)C[C@@H]2[C@H](c3ccc(-c4ccc(F)cc4)cc3)[C@H](CO)N12	none (no result: EWS-Fli inh, PAX8 inh HTS)
CC(C)Cn1nc(C(=O)Nc2cccc(S(=O)(=O)N3CCCC3)c2)c2ccccc2c1=O	none (no result: PGC1a acetyl inh)
O=C(Nc1cccc(-c2cnc3ccccc3n2)c1)c1ccccc1	none (no result: EWS-Fli inh, PAX8 inh HTS, SIRT5 block, Ecoli rRNA inh)
CNC(=S)N(CCc1c(C)[nH]c2ccc(OC)cc12)Cc1ccco1	Ecoli rRNA inh -23

Bioassay records deposited in PubChem by Broad Institute.
